cardiac RTF act – cardiac RTF calcium sensitization; P19429+P45379; IANBD-labeled TnC RTF fluorescence at EC20 calcium; 0% EC20 calcium, 100% full calcium; activation, % at 7.2 µM; 340,000 compounds, 0.24% hits;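 active means activation above the mean over all tested compounds plus 3 SD, cut at about 30% in these data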;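 further: rise in fluorescence read as greater calcium sensitivity of cardiac thin filaments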
LANA-H2A inh – blocks KSHV LANA binding to histone H2A/H2B; Q9QR71; cell-free LANA-H2A/H2B peptide, fluorescence polarization; inhibition, % (concentration not given with the values); 320,000 compounds, 0.6% hits; AID 2629; in the data active means inhibition mostly above about 10%, no sharp cut-off; inactive means mostly below about 6.7%
Cardiac RTF inh – cardiac RTF calcium desensitization | 340,000 compounds, 0.12% hits | inhibition, % at 7.15 µM | IANBD-labeled cardiac RTF, Ca2+ fluorescence | P19429+P45379;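 active means inhibition above the mean inhibition of all tested compounds plus 3 SD, cut at about 17% in these data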;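 further: assay run at fixed EC70 calcium of 1.6 mM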
C-LANA FP – blocks KSHV LANA C-terminal domain binding to DNA. MBP-C-LANA/FAM-LBS DNA binding, fluorescence polarization. inhibition, % at 9 µM. 340,000 compounds, 0.078% hits;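 active means highest replicate inhibition at or above 60% at 9 µM, even if other replicates fall short; inactive means all replicates below 60% inhibition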;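 further: 0% = neutral control wells and 100% = 4 µM acridine orange control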
Keap1-Nrf2 PPI – inhibitors of human Keap1-Nrf2 protein-protein interaction | Q14145 | Keap1 Kelch-Nrf2 peptide fluorescence polarization, 1536-well | inhibition, % at 9.4 µM | 340,000 compounds, 0.15% hits | AID 504523; in the data active means inhibition above about 12%;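 further: human Keap1 Kelch domain with fluorescein labeled Nrf2 9mer peptide probe; 0% = neutral control wells and 100% = peptide positive control; higher means more block of Keap1 binding to Nrf2 peptide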
Target sequence (Q14145 whole entry, looked up, the tested form may be a part): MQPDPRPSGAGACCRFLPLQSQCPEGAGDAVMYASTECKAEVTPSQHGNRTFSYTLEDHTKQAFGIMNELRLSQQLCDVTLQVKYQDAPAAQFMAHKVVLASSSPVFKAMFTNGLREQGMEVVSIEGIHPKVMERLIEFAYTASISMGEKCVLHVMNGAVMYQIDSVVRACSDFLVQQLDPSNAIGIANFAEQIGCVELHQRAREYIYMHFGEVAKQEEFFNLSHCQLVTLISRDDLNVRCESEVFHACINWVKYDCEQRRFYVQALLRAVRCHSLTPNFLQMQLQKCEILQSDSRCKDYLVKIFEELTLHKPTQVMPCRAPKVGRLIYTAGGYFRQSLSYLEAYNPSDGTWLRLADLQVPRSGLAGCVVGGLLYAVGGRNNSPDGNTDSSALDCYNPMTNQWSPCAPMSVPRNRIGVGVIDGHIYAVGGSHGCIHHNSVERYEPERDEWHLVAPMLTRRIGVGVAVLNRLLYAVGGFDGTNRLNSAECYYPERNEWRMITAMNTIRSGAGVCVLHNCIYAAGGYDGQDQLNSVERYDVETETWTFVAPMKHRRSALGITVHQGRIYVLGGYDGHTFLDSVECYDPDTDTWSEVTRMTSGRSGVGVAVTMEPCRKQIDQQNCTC
* = called active by the depositor; i = inactive; . = no result shown; + = active, no number; ! = a repeat was not active. Sampled rows, rich in hits. Any-hit rate of the full collection: about 1%.

SMILES	cardiac RTF act	LANA-H2A inh	Cardiac RTF inh	C-LANA FP	Keap1-Nrf2 PPI
CCOc1ccc(NC(=S)NCC(c2cccnc2)N2CCOCC2)cc1 (stereo not given)	-3	0	-9	-2	-3
N#C/C(=C/c1ccc(N2CCOCC2)o1)C(=O)Nc1ccccc1	132*	.	-177	-10	-30
C=CC[C@@H](CC(=O)N[C@H](CO)Cc1ccccc1)C(=O)N[C@@H](COC(=O)[C@@H](CC=C)Cc1ccc(F)cc1)Cc1ccccc1	-7	175*	-1	-2	5
O=C(CCc1c[nH]c2ccccc12)N1CCCCCCC1	1	60*	7	-1	-1
COc1ccc(-c2nc3c(=O)n(C)c(=O)[nH]c3n2CCc2ccccc2)cc1	-2	20*!	-13	1	-4
CC1(C)CC2CC(C)(CN2C(=O)COC(=O)CNC(=O)c2ccc(Cl)c(Cl)c2)C1 (stereo not given)	-1	-2	-1	2	-2
COc1ccc(C(Cl)=C(c2ccc(OC)cc2)c2ccc(OC)cc2)cc1	3	39*	8	1	-2
CCOC(=O)N1CCN(Cc2nc3cc(NC(=O)c4cccs4)ccc3n2CC)CC1	4	1	2	-1	-3
CCC(C)NC(=O)c1ccc(CN2CCc3ccccc3C2)cc1 (stereo not given)	5	-3	-2	0	-4
Cc1ccc(S(=O)(=O)N2[C@@H](c3ccc(Cl)cc3)C(C(=O)O)=C[C@H]2C(C)(C)C)cc1	-3	+	-2	3	0
NC(=O)C1CCCN(Cc2c(C(=O)N3CCc4ccccc4C3)nc3ccc(Cl)cn23)C1 (stereo not given)	5	99*	-3	0	-2
Cc1ccc(NC(=O)CCCOc2ccccc2)cc1S(=O)(=O)N1CCOCC1	-8	20*	-3	-1	-5
CC(=O)Oc1cccc(/C=C2\Sc3ccccc3C2=O)c1	2	14*	0	0	-4
O=C(O)c1ccc(COc2ccc3c(c2)CCC3)cc1	1	-10	10	-2	5
CCCc1ccc(C(=O)CCC(=O)O)cc1	0	+	-7	-1	-1
CC(OCCN1CCCC1)(c1ccc(F)cc1)c1ccc(F)cc1	0	-4	-12	0	0
Cn1c(=O)c2c(ncn2CC(=O)Nc2nnc(Cc3ccccc3)s2)n(C)c1=O	0	-3	4	-1	4
O=C(CCC(=O)OCC(=O)c1ccc(C(F)(F)F)cc1)OCC(=O)c1ccc(C(F)(F)F)cc1	.	0	.	.	.
C=CCC[C@@H](Cc1ccc(F)cc1)C(=O)OC[C@@H](NC(=O)[C@H](CC=C)CC(=O)NCCO)C(C)(C)C	0	1	-6	-4	-2
CCCC(=O)Nc1ccc(NC(=O)c2ccccn2)cn1	-3	39*	8	0	-3
Cc1ccc(-n2c(N)c(C#N)c(-c3ccccc3)c(C#N)c2=O)cc1	0	-3	3	-1	-6
COc1ccc(OCC(=O)NC(=S)Nc2ccccc2F)cc1	-3	0	3	-1	-4
O=C(c1cc(C2CC2)nn1-c1ccccc1)N1CCN(S(=O)(=O)c2ccccc2)CC1	-3	.	-6	1	3
CCCCCCN1C=CC(=C/C=C(\C#N)C(=O)OCC)C=C1	141*	-11	-262	-24	-93
CN(C)S(=O)(=O)c1ccc2c(c1)/C(=C/c1cc3c([nH]1)CCCC3)C(=O)N2	61*	1	-59	-3	-11
SMILES	cardiac RTF act	LANA-H2A inh	Cardiac RTF inh	C-LANA FP	Keap1-Nrf2 PPI
COc1ccc(-c2nc(SCC(=O)NC3CCCCC3)n[nH]2)cc1	3	76*	-4	-1	-2
Cc1nc2ccccc2c(=O)n1CCc1ccc(O)cc1	2	-2	-1	2	-4
O=C1/C(=C\c2ccco2)SC(=S)N1c1ccc(O)cc1	0	-2	-9	1	1
CCn1c(=O)c2c(nc(SCC(=O)NCC3CCCO3)n2C)n(C)c1=O (stereo not given)	0	2	0	-1	-3
Cc1ccc(SCCCCN2CCNCC2)cc1	1	18*	3	0	-5
CCc1sc(NC(=O)CCC(=O)O)nc1-c1cc2ccccc2oc1=O	2	5	-7	0	1
CCC(C)n1c(SCC(=O)N(CC)c2c(N)n(Cc3ccccc3)c(=O)[nH]c2=O)nc2ccccc2c1=O (stereo not given)	-2	.	-1	1	0
CSc1nsc(SCC(=O)Nc2ccc(C(N)=O)cc2)n1	5	31*	3	0	0
c1ccc(-n2cc(CN3CCCC(CN4CCCC4)C3)c(-c3ccc4c(c3)OCO4)n2)cc1 (stereo not given)	-3	21*	5	-1	-4
O=C(CCCOc1ccccc1)Nc1ccc(Cl)c(S(=O)(=O)N2CCOCC2)c1	-2	1	4	2	3
O=C(C[C@H]1C/C=C\CC[C@H](Cc2ccc(F)cc2)C(=O)O[C@H](c2ccccc2)CNC1=O)N[C@H](CO)Cc1ccccc1	-13	+	6	0	3
COc1cc(C(=O)OCc2csc(CC(=O)Nc3ccccc3C)n2)ccc1OCC(C)C	2	.	-1	1	0
C=CCN(CC=C)C(=O)C1CCN(S(=O)(=O)c2ccc(N3CCCC3=O)cc2)CC1	-1	15*	2	-2	3
C1=C(c2ccc(-c3ccccc3)cc2)Nc2ncnn2C1c1ccco1 (stereo not given)	336*	.	-425	27	6
Oc1cc(Nc2ccccc2)cc2cccnc12	-7	3	2	3	0
CC(C)NC(=O)Nc1ccc2c(c1)C(=O)N([C@H](C)CO)C[C@H](C)[C@@H](CN(C)C(=O)Nc1ccc(C(F)(F)F)cc1)O2	-6	+	5	1	-2
Cc1noc(NS(=O)(=O)c2ccc(NC(=O)c3ccccc3NS(=O)(=O)c3ccc(F)c(F)c3)cc2)c1C	-6	.	-4	-2	7
CCOc1ccc(NC(=O)C(c2ccccn2)N(C(=O)CCl)c2ccc(F)cc2)cc1 (stereo not given)	-1	33*	-5	0	-3
O=C(CC1C[C@H](C(=O)N2CCOCC2)[C@@]2(CCC3CCCC3)c3[nH]c4ccccc4c3CCN2C1=O)NCCc1ccccn1 (stereo not given in full)	4	105*	-4	-2	4
COc1ccc(OCc2cc(C(=O)N3CCN(CC4CC4)CC3)no2)c(Cl)c1	1	26*	-5	1	-3
COCC(C)NC(=O)c1ccc(CN2CCc3ccccc3C2)cc1 (stereo not given)	0	31*	-6	0	0
CC(C)CN(C#N)c1nc(N2CCOCC2)nc(N2CCOCC2)n1	-3	0	-1	0	-1
CCOC(=O)N1CCN(C(=O)c2cc3cc(Cl)ccc3[nH]2)CC1	0	1	-6	2	-6
CC(C)C[C@H](NC(=O)NC(C)C)C(=O)O	-1	16*	-2	0	2
O=C(/C=C/c1ccccc1O)c1ccccc1	-3	.	-1	-1	-6
CCn1c(=O)cc(SCC(=O)N2CCN(c3ccccc3OC)CC2)c2ccccc21	0	1	-6	0	4
COc1ccc(CC(=O)N/N=C/c2ccc(-c3ccc(F)cc3)o2)cc1OC	1	3	-6	0	-4

Screens from PubChem BioAssay.
